Measured values taken from the antibiotic and cytotoxicity screens of Wong et al. (2023).
The whole screen tested about 39,000 compounds, of which about 1,500 (3.8%) were called active. For the sample, actives were picked, then their nearest neighbours and some compounds at random.

System: HSkMC (human skeletal muscle cells)
Assay: cytotoxicity call (relative viability < 0.9)
Settings: 10 µM

Row | SMILES | cytotoxicity call
1 | CO[C@@H]1CN(C)C(=O)c2ccc(NS(=O)(=O)c3cn(C)cn3)cc2OC[C@H](C)N(CCC(F)(F)F)C[C@H]1C | inactive
2 | C[C@@H]1CN([C@H](C)CO)C(=O)c2cc(NS(=O)(=O)c3ccc(Cl)cc3)ccc2O[C@H]1CN(C)Cc1ccc(-c2ccccc2)cc1 | active
3 | C[C@@H]1CN([C@H](C)CO)C(=O)c2cc(NC(=O)Nc3ccc4c(c3)OCO4)ccc2O[C@@H]1CN(C)C(=O)Nc1cccc2ccccc12 | active
4 | CC(C)NC(=O)N(C)C[C@H]1Oc2c(NC(=O)C3CCOCC3)cccc2C(=O)N([C@@H](C)CO)C[C@H]1C | inactive
5 | C[C@H]1CCCCO[C@H](CN(C)Cc2ccccc2)[C@@H](C)CN([C@@H](C)CO)C(=O)c2cc(NC(=O)C3CCCCC3)ccc2O1 | inactive
6 | CC(C)(C)S(=O)N1Cc2cc(C(=O)N3CCN(Cc4ccccc4)CC3)nc(-c3cccc(-c4cc5ccccc5o4)c3)c2[C@H]1CCO (some centres not stated) | active
7 | O=C(O)c1ccc(N2CCCS2(=O)=O)cc1 | inactive
8 | Cc1nnc(SCC2=C(C(=O)O)N3C(=O)[C@@H](NC(=O)Cn4cnnn4)[C@H]3SC2)s1 | inactive
9 | C[C@H](CO)N1C[C@H](C)[C@@H](CN(C)C(=O)Nc2cccc3ccccc23)Oc2ccc(NC(=O)Nc3ccc(F)cc3)cc2C1=O | inactive
10 | C[C@@H]1CN([C@H](C)CO)S(=O)(=O)c2ccc(C#CCN(C)C)cc2O[C@@H]1CN(C)Cc1ccccc1F | inactive
11 | COCC(=O)N(C)C[C@H]1Oc2cc(C#C[C@H](C)O)ccc2S(=O)(=O)N([C@@H](C)CO)C[C@@H]1C | inactive
12 | C[C@@H]1CN([C@H](C)CO)C(=O)c2cc(NC(=O)Nc3ccccc3)ccc2O[C@@H](C)CCCCO[C@H]1CN(C)Cc1ccc(C(F)(F)F)cc1 | active
13 | CC(C)NC(=O)N(C)C[C@@H]1Oc2ccc(NC(=O)Nc3ccc4c(c3)OCO4)cc2C(=O)N([C@@H](C)CO)C[C@H]1C | inactive
14 | Nc1nc(F)nc2c1ncn2[C@@H]1O[C@H](COP(=O)(O)O)[C@@H](O)[C@@H]1O | inactive
15 | C[C@H]1CN([C@@H](C)CO)C(=O)Cc2cc(NC(=O)Nc3ccc(C(F)(F)F)cc3)ccc2O[C@@H]1CN(C)CC1CCCCC1 | active
16 | C[C@@H]1CN([C@@H](C)CO)C(=O)c2cc(NC(=O)Nc3ccccc3)ccc2O[C@@H](C)CCCCO[C@@H]1CN(C)CC1CCCCC1 | active
17 | C[C@@H]1CN([C@@H](C)CO)C(=O)Cc2cc(NS(=O)(=O)c3ccc(Cl)cc3)ccc2O[C@H]1CN(C)C(=O)Nc1ccc(C(F)(F)F)cc1 | inactive
18 | CN1C(=O)c2cc(NC(=O)c3ccc(C(F)(F)F)cc3)ccc2OC[C@@H]2O[C@@H](CC(=O)NC3Cc4ccccc4C3)CC[C@H]21 | active
19 | Cc1cc(C(=O)Nc2cccc3c2O[C@H](CN(C)S(=O)(=O)c2ccc(F)cc2)[C@H](C)CN([C@H](C)CO)C3=O)n(C)n1 | inactive
20 | C[C@@H]1CCCCO[C@@H](CN(C)C(=O)CCC(F)(F)F)[C@@H](C)CN([C@@H](C)CO)C(=O)c2cc(NC(=O)Nc3ccccc3)ccc2O1 | inactive
21 | COc1ccc(S(=O)(=O)Nc2ccc3c(c2)C(=O)N([C@H](C)CO)C[C@@H](C)[C@@H](CN(C)S(C)(=O)=O)O3)cc1 | inactive

Row | SMILES | cytotoxicity call
22 | COc1ccc(NC(=O)Nc2cccc3c2O[C@@H](CN(C)Cc2ccc(C(F)(F)F)cc2)[C@H](C)CN([C@H](C)CO)C3=O)cc1 | inactive
23 | CCCC#Cc1cnc2c(c1)C(=O)N([C@H](C)CO)C[C@H](C)[C@@H](CN(C)C(=O)c1ccc3c(c1)OCO3)O2 | inactive
24 | C[C@H](CO)N1C[C@H](C)[C@H](CN(C)C(=O)NC2CCCCC2)OCc2ccccc2-c2c(n(C)c3ccccc23)C1=O | inactive
25 | COc1ccc(NC(=O)Nc2ccc3c(c2)C(=O)N([C@H](C)CO)C[C@@H](C)[C@@H](CN(C)Cc2ccc4c(c2)OCO4)OCCCC[C@@H](C)O3)cc1 | inactive
26 | C[C@@H]1CN([C@@H](C)CO)C(=O)c2cc(NC(=O)Nc3ccccc3)ccc2O[C@@H](C)CCCCO[C@@H]1CN(C)Cc1ccc(C(F)(F)F)cc1 | inactive
27 | CO[C@@H]1CN(C)C(=O)c2ccc(NS(=O)(=O)c3cn(C)cn3)cc2OC[C@H](C)N(Cc2cccc(F)c2)C[C@@H]1C | inactive
28 | C[C@@H]1CN([C@H](C)CO)C(=O)c2cccc(NC(=O)Nc3ccc(C(F)(F)F)cc3)c2O[C@@H]1CN(C)Cc1ccc(C(F)(F)F)cc1 | active
29 | CC(C)NC(=O)N(C)C[C@@H]1OCCCC[C@@H](C)Oc2ccc(NC(=O)CCCCCC(=O)Nc3ccccc3N)cc2C(=O)N([C@H](C)CO)C[C@H]1C | inactive
30 | CCC(=O)N[C@H]1C=C[C@H](CC(=O)OC)O[C@@H]1CO | inactive
31 | Cc1noc(C)c1S(=O)(=O)N(C)C[C@H]1Oc2ccc(NC(=O)Cc3ccccc3)cc2CC(=O)N([C@H](C)CO)C[C@H]1C | inactive
32 | CC(C)NC(=O)N(C)C[C@@H]1Oc2ccc(NC(=O)CCN3CCOCC3)cc2CC(=O)N([C@@H](C)CO)C[C@@H]1C | inactive
33 | O=C1O[C@@H](c2ccccc2)[C@@H](c2ccccc2)N2[C@@H](c3ccc(OCCO)cc3)[C@]3(C(=O)Nc4ccccc43)[C@@H](C(=O)N3CCCCCCC3)[C@H]12 | inactive
34 | C[C@@H]1CCCCO[C@@H](CN(C)Cc2ccc3c(c2)OCO3)[C@@H](C)CN([C@@H](C)CO)C(=O)c2cc(NC(=O)Nc3ccc4c(c3)OCO4)ccc2O1 | inactive
35 | C[C@H](CO)N1C[C@H](C)[C@@H](CN(C)Cc2ccc(C(F)(F)F)cc2)Oc2ccc(NC(=O)Nc3ccc(F)cc3)cc2CC1=O | active
36 | C[C@@H]1CN([C@@H](C)CO)C(=O)c2cc(NC(=O)c3ccccc3)ccc2O[C@@H](C)CCCCO[C@@H]1CN(C)Cc1ccccc1 | inactive
37 | C[C@@H]1CN([C@H](C)CO)C(=O)Cc2cc(NS(=O)(=O)c3ccc(F)cc3)ccc2O[C@H]1CN(C)Cc1ccc(Cl)c(Cl)c1 | inactive
38 | Cc1noc(C)c1S(=O)(=O)Nc1ccc2c(c1)C(=O)N([C@H](C)CO)C[C@H](C)[C@@H](CN(C)S(=O)(=O)c1ccccc1)O2 | inactive
39 | CCn1c(Cl)nc2c1c(=O)n(C)c(=O)n2C | inactive
40 | COc1cc(O)cc(OC)c1O[C@@H]1O[C@H](CO)[C@@H](O)[C@H](O)[C@H]1O | inactive
41 | C[C@@H]1CN([C@H](C)CO)C(=O)Cc2cc(NC(=O)Nc3ccc(C(F)(F)F)cc3)ccc2O[C@H]1CN(C)CC1CCCCC1 | active
42 | CC[C@H]1CN(C)N1C(=O)[C@@H]1CCCO1 | inactive

Row | SMILES | cytotoxicity call
43 | COc1ccc(S(=O)(=O)Nc2ccc3c(c2)C(=O)N([C@H](C)CO)C[C@H](C)[C@@H](CN(C)Cc2ccc(C(=O)O)cc2)OCCCC[C@H](C)O3)cc1 | inactive
44 | Cc1ccc(S(=O)(=O)N(C)C[C@H]2Oc3ccc(NC(=O)Cn4cnnn4)cc3CC(=O)N([C@H](C)CO)C[C@@H]2C)cc1 | inactive
45 | C[C@@H]1CN([C@H](C)CO)C(=O)Cc2cc(NC(=O)c3ccncc3)ccc2O[C@@H]1CN(C)Cc1ccc(C(=O)O)cc1 | inactive
46 | C[C@]12CC[C@@H]3[C@]4(C=C[C@@]5(C=C4C(=O)C4CCCCC4)C[C@@H](O)CC[C@]35C)[C@@H]1CC[C@@]2(O)CN1CCC(n2c(=O)[nH]c3ccccc32)CC1 | inactive
47 | CN(C)c1cncc(C(=O)O)c1 | inactive
48 | CN(C)CC(=O)N[C@H]1C=C[C@H](CC(=O)NCCN2CCCCC2)O[C@H]1CO | inactive
49 | Cc1noc(C)c1NC(=O)Nc1ccc2c(c1)C(=O)N([C@H](C)CO)C[C@@H](C)[C@@H](CN(C)Cc1ccc(Cl)c(Cl)c1)OCCCC[C@H](C)O2 | active
50 | COc1ccc2nc3cc(Cl)ccc3c(Nc3cc(CN4CCCC4)c(O)c(CN4CCCC4)c3)c2n1.O=P(O)(O)O.O=P(O)(O)O.O=P(O)(O)O.O=P(O)(O)O | inactive
51 | C[C@@H]1CN([C@@H](C)CO)C(=O)c2cc(NC(=O)Nc3ccc(C(F)(F)F)cc3)ccc2O[C@H]1CN(C)C(=O)NC1CCCCC1 | inactive
52 | COc1ccc(CCN(C)CCCOc2ccc(S(=O)(=O)c3c(C(C)C)cn4ccccc34)cc2)cc1OC | active
53 | COc1ccc(C(=O)O)cc1 | inactive
54 | C[C@@H]1CN([C@H](C)CO)C(=O)c2cccc(NC(=O)Nc3cccc4ccccc34)c2O[C@@H]1CN(C)C(=O)Nc1ccccc1 | inactive
55 | COc1ccc(NC(=O)Nc2ccc3c(c2)C(=O)N([C@H](C)CO)C[C@@H](C)[C@@H](CN(C)C(=O)Nc2cccc4ccccc24)O3)cc1 | active
56 | C[C@@H]1CCCCO[C@H](CN(C)Cc2ccccc2)[C@H](C)CN([C@@H](C)CO)C(=O)c2cc(NC(=O)Nc3ccc(C(F)(F)F)cc3)ccc2O1 | active
57 | Cc1ccc(S(=O)(=O)Nc2ccc3c(c2)C(=O)N([C@H](C)CO)C[C@H](C)[C@H](CN(C)Cc2ccc(-c4ccccc4)cc2)O3)cc1 | active
58 | Cc1ccc(S(=O)(=O)Nc2ccc3c(c2)C(=O)N([C@@H](C)CO)C[C@@H](C)[C@@H](CN(C)Cc2ccc(C(F)(F)F)cc2)O3)cc1 | inactive
59 | C[C@@H]1CN([C@@H](C)CO)C(=O)c2cc(C#Cc3ccccc3F)cnc2O[C@H]1CN(C)C(=O)C1CCOCC1 | inactive
60 | CCC1OC(=O)C(C)C(=O)C(C)C(OC2OC(C)CC(N(C)C)C2O)C(C)(OC)CC(C)C(=O)C(C)C2N(CCCCn3cnc(-c4cccnc4)c3)C(=O)OC12C (configuration not stated) | inactive
61 | COc1ccc(NC(=O)Nc2ccc3c(c2)C(=O)N([C@@H](C)CO)C[C@@H](C)[C@H](CN(C)C(=O)Nc2c(C)noc2C)OCCCC[C@H](C)O3)cc1 | inactive
62 | CC[C@@H](C)SSc1ncc[nH]1 | active
